Screens: PubChem, National Center for Advancing Translational Sciences (NCATS)
CHX counter = affects cycloheximide protein synthesis inhibition readout, counter-screen. max response, %. 300,000 compounds, 12% hits. cell reporter, cycloheximide protein synthesis inhibition counterscreen; in the data active = max response mostly above about 13%, no sharp cut-off; inactive = mostly below about 14%; note: read at 38.3 µM for the half of the compounds with a filed dose; 0% is about no effect
FMDV antiviral = foot and mouth disease virus antiviral activity; FMDV antiviral cell-based qHTS; Potency, µM (series often up to 57.9 µM), for the others: top-dose activity change, negative = inhibition, actives largely listed as inhibitors; 410,000 compounds, 1.2% hits; AID 1159524; calls by dose curve; tested in HEK293T cells; note: read-out not given here; potency is the fitted concentration of half-maximal effect; % is set by controls: 0 for no effect and ±100 for the full control effect; nearly all actives have a fitted effect of over 45% in size
Shiga toxin inh = Shiga toxin inhibition; 290,000 compounds, 9.2% hits; Vero cells, Shiga toxin protein synthesis inhibition reporter; inhibition, % at 38.7 µM; in the data active = inhibition mostly above about 28%, no sharp cut-off; inactive = mostly below about 43%; note: 0% is about no effect
Lassa entry inh = blocks Lassa virus binding to or entry into cells. AID 540256. Potency, µM (series often up to 37.9 µM), inactives show at the highest dose activity change, negative = inhibition, hits mostly inhibitors. 300,000 compounds, 1.2% hits. Lassa virus pseudotype entry inhibition, cell reporter; calls by dose curve; tested in HEK293 cells; note: potency is the fitted concentration of half-maximal effect; % is set by controls: 0 for no effect and ±100 for the full control effect; nearly all actives have a fitted effect of over 50% in size
MARV entry inh = Marburg virus entry inhibition; Potency, µM (doses to about 37.8 µM), for inactives: top-dose activity change, negative = inhibition, most hits filed as inhibitors; Marburg virus pseudotyped entry inhibition, cell reporter; 300,000 compounds, 1.8% hits; calls by dose curve; tested in HEK293 cells; note: potency is the fitted concentration of half-maximal effect; % is set by controls: 0 for no effect and ±100 for the full control effect
HCV inhibitor = blocks hepatitis C virus; AID 651820; Potency, µM (titrated, usually from 41.8 µM), without a hit: at the top dose activity change, negative = inhibition, most hits filed as inhibitors; Huh7.5.1 HCVcc-Cre infection, luciferase reporter, 44 h; 340,000 compounds, 3.4% hits; active = well fitted inhibition curve with a large enough effect; inconclusive = small, poorly fitted or top-dose-only effect, or another doubt; inactive = no such curve, though single readings can be large or run the other way; note: potency is the fitted concentration of half-maximal effect; % is set by controls: 0 for no effect and ±100 for the full control effect
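1,000 cells/well; 4 h culture; + compound; + HCVcc-Cre (~0.5 moi); 44 h; luciferase substrate, RT 15 min; read 15 sec.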
* hit, by the source's call; [ ] = another dose, or the depositor's remark. Compounds with a hit are over-represented: about 13% of the library has one in this group of screens.

`COc1cc2c(C#N)c(N3CCN(C)CC3)nc(N)c2c(N)n1` gave CHX counter 2, Shiga toxin inh -9, MARV entry inh -1% and HCV inhibitor inconclusive.
Cn1c2ccccc2c2nnc(SCC(=O)NC3CC3)nc21 was read as CHX counter -6, FMDV antiviral 4%, Shiga toxin inh -4, Lassa entry inh -7%, MARV entry inh 17%[46.1 µM] and HCV inhibitor 12%.
For O=C(Nc1ccc(C(F)(F)F)cc1)c1ccc2nc[nH]c2c1 the results were CHX counter 23*, FMDV antiviral 20%, Shiga toxin inh 54*, Lassa entry inh -1%, MARV entry inh inconclusive and HCV inhibitor -7%.
`CCC(C(=O)NC(C)CCc1ccccc1)n1nc(C)n2c(cc3occc32)c1=O` (stereo unspecified) gave CHX counter 5, FMDV antiviral -18%, Shiga toxin inh -15, Lassa entry inh -7%, MARV entry inh -23% and HCV inhibitor inconclusive.
Screening CC(=NCc1ccccc1)c1ccccc1O returned FMDV antiviral -5%.
Screening CC(C)NC(=O)NC(=O)COC(=O)c1ccc(F)cc1F returned CHX counter -1, FMDV antiviral -8%, Shiga toxin inh -4, Lassa entry inh -4%, MARV entry inh 16% and HCV inhibitor 35%.
`COc1ccc(/C=N/NC(=O)c2ccccc2O)cc1CN1CCOCC1` gave CHX counter 7, FMDV antiviral -5%, Shiga toxin inh 40, Lassa entry inh -2%, MARV entry inh 13%[46.1 µM] and HCV inhibitor 14%.
For Cc1oc(-c2cccc(NC(=O)c3ccccn3)c2)nc1CNC(=O)c1cc(F)c(F)cc1F the results were FMDV antiviral 29%.
`COc1cccc(N2C(=NC(=O)COc3ccccc3)SC3CS(=O)(=O)CC32)c1` (stereo unspecified) gave CHX counter -8, FMDV antiviral -9%, Shiga toxin inh -6 and HCV inhibitor 17%.
`CC1(C)Cc2c(sc(NC(=O)Nc3ccccc3)c2C(N)=O)CO1` gave CHX counter 33*, FMDV antiviral 65%, Shiga toxin inh 72 and HCV inhibitor -9%.
For CCN(CC)CCCNC(=O)c1cc(Sc2nnc(C)s2)nc2ccccc12 the results were CHX counter -2, FMDV antiviral -25%, Shiga toxin inh 4, Lassa entry inh inconclusive, MARV entry inh inconclusive and HCV inhibitor inconclusive.
COc1cccc(C2=NOC(C(=O)NCc3cccs3)C2)c1 (stereo unspecified) was read as CHX counter 26*, FMDV antiviral 55%, Shiga toxin inh 54*, Lassa entry inh -22%, MARV entry inh inconclusive and HCV inhibitor 2%.
`N=c1c2c(-c3ccccc3)c(-c3ccccc3)n(Cc3ccco3)c2ncn1Cc1ccccc1` gave CHX counter 3, FMDV antiviral -9%, Shiga toxin inh 12, Lassa entry inh 1%, MARV entry inh -8% and HCV inhibitor -19%.
For CC(=O)c1ccc(N2CCN(C(=O)CN(C)S(=O)(=O)c3cnc[nH]3)CC2)cc1 the results were CHX counter 39*, FMDV antiviral 14%, Shiga toxin inh 42, Lassa entry inh 24%[46.1 µM], MARV entry inh inconclusive and HCV inhibitor 3%.
For N#CC1=C(N)Oc2cc(N)ccc2C1c1cccc(F)c1 (stereo unspecified) the results were CHX counter -1, FMDV antiviral -17%, Shiga toxin inh -6, Lassa entry inh -21%[46.1 µM], MARV entry inh inconclusive and HCV inhibitor inconclusive.
`COc1cc(OC)cc(C(=O)NCCN2C(=O)S/C(=C\c3cccs3)C2=O)c1` gave CHX counter 14, FMDV antiviral inconclusive, Shiga toxin inh 23 and HCV inhibitor 8.9µM*.
For Cc1noc(C)c1S(=O)(=O)N1CCC(C(=O)NCCN2CCC(C)CC2)CC1 the results were CHX counter -5, FMDV antiviral -15%, Shiga toxin inh 19, Lassa entry inh 8%, MARV entry inh 0%[46.1 µM] and HCV inhibitor 1%.
Screening O=C(NCc1ccc(F)cc1)c1cc(-c2ccccn2)nc2ccc(S(=O)(=O)N3CCOCC3)cc12 returned FMDV antiviral -25%.
Screening O=C(Nc1ccc(NC(=O)C2CC2)nc1)c1cccc(F)c1 returned CHX counter 47*, FMDV antiviral 48%, Shiga toxin inh 59*, Lassa entry inh -1%, MARV entry inh 27% and HCV inhibitor -1%.
`O=C(CSc1nc2ccccc2s1)NCCOc1ccccc1` gave CHX counter 15*, FMDV antiviral 25%, Shiga toxin inh 17, Lassa entry inh 9%, MARV entry inh inconclusive and HCV inhibitor 5%.
COc1ccc2c(c1)CC[C@@H]1[C@@H]2CC[C@]2(C)[C@@H](NCCCCCCN3C(=O)C=CC3=O)CC[C@@H]12 was read as FMDV antiviral -8%.
For CCOC(=O)CC(=O)c1[nH]c(C)c(C(=O)OCC)c1C the results were CHX counter 26*, FMDV antiviral 9%, Shiga toxin inh 46, Lassa entry inh -4%[46.1 µM], MARV entry inh -2%[46.1 µM] and HCV inhibitor -7%.
For COc1ccc([C@H]2CC(=O)C=C(c3cccc(Cl)c3)C2)cc1 the results were FMDV antiviral -1% and HCV inhibitor -9%.
`Cc1cc(=O)cc(C)n1-c1ccc(Cl)cc1` gave CHX counter -2, FMDV antiviral -11%, Shiga toxin inh -24, Lassa entry inh 20%, MARV entry inh 13% and HCV inhibitor -11%.
`CC(C)NC1C2CCC(CC2)C1(O)c1ccc(Cl)c(Cl)c1` (stereo unspecified) gave FMDV antiviral -25%.
COc1ccccc1OC(C)C(=O)Nc1cccc(-c2nc3ccccc3s2)c1 (stereo unspecified) was read as FMDV antiviral -6%, Lassa entry inh 8%[46.1 µM] and MARV entry inh -11%[46.1 µM].
`Cc1ccc(F)cc1NC(=S)NCCc1ccccc1` gave CHX counter -2, FMDV antiviral 6%, Shiga toxin inh -5, Lassa entry inh 13%, MARV entry inh -16% and HCV inhibitor 10µM*.
CCN(C=NC1=NN(c2cccc(C(F)(F)F)c2)CC1)CC was read as CHX counter 37*, FMDV antiviral 43%, Shiga toxin inh 66, Lassa entry inh -2%, MARV entry inh inconclusive and HCV inhibitor 11µM*.
For C=CCOC(=O)/C(=C/c1cccc2ccccc12)NC(=O)c1ccccc1 the results were CHX counter 66*, FMDV antiviral 31%, Shiga toxin inh 92*, Lassa entry inh -1%, MARV entry inh 0% and HCV inhibitor inconclusive.
Screening CN(C)c1cccc(C(=O)N2CCC(c3c[nH]c4ccccc34)(c3c[nH]c4ccccc34)CC2)c1 returned FMDV antiviral 15%, Lassa entry inh -27%[46.1 µM] and MARV entry inh -26%[46.1 µM].
